Compound activity: PubChem, National Center for Advancing Translational Sciences (NCATS)
A selection: hits, their analogues and other compounds. The true share with any hit is near 3.3%.
LDHA inh = inhibitors of human lactate dehydrogenase A. P00338. purified LDHA, NADH/diaphorase-resazurin fluorescence; active compounds read low. activity change, % (values are at about 110 or 230 µM). 480,000 tested, 0.15% active; in the data active = activity change below about -30%; inconclusive = mostly about -25% to -30%;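 note: plate controls were DMSO wells for no effect and wells without enzyme for full effect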
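Enzyme activity of human lactate dehydrogenase 5 (2 nM; 0.06 mM NADH, 0.2 mM pyruvate, 5 min, RT) is measured via a resazurin/diaphorase fluorescence readout of residual NADH.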
DRD3 antagonist = blocks the human D3 dopamine receptor; AID 652054; D3R cells, DiscoveRx beta-arrestin luminescence, antagonist mode; active compounds read low; 360,000 tested, 2.5% active; max response, negative = inhibition, %; in the data active = max response below about -50%; inconclusive = no clear call, values can overlap the other calls; note: % is set by controls: 0 for no effect and ±100 for the full control effect
Target sequence (P35462 whole entry, looked up): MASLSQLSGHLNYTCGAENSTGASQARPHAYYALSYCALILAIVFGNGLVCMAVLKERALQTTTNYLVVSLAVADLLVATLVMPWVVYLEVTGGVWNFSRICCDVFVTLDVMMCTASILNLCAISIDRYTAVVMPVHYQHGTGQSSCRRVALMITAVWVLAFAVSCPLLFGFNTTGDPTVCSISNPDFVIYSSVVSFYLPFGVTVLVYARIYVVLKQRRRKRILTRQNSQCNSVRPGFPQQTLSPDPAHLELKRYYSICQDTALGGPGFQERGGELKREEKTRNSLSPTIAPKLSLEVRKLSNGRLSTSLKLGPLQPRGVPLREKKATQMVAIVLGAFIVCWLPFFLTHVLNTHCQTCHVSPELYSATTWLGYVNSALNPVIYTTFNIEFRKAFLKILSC
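Cells plated overnight at 1500 cells/well, then exposed to library compounds with dopamine controls for 90 minutes at 37 degrees C. DiscoveRx reagent added for 30–60 minutes at room temperature; luminescence read, quantitative HTS format.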
DRD3 agonist = agonists of human D3 dopamine receptor; max activation, %; P35462; 410,000 tested, 0.58% active; AID 652048; D3R DiscoveRx beta-arrestin cells, luminescence, 90 min; in the data active = max activation above about 30%; note: 0% is about no effect
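Cells at 1500/well, incubated overnight, then treated with pinned compounds (dopamine as control) for 90 min at 37 degrees C. DiscoveRx reagent added for 30 - 60 minutes at room temperature; luminescence read.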
PI5P4Ka inh = blocks human PI5P4K alpha kinase activity | P48426 | PI5P4Kalpha enzyme, ADP-Glo luminescence, 60 min; active compounds read low | max response, % | 330,000 tested, 1.2% active; active = max response of -50% or lower; inconclusive = between -30% and -50%; inactive = -30% or higher; note: value at the top dose of about 77 µM; % is set by controls: 0 for no effect and ±100 for the full control effect
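Human PI5P4Kalpha with substrate in 0.038 M HEPES pH 7.4, 0.28 mM EGTA, 0.1% CHAPS, 5% DMSO; reaction started with 5 microM ATP (final), 60 min at room temperature. ADP formed read by ADP-Glo luminescence.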
PI4K2A block = inhibitors of human PI4K2A; 420,000 tested, 0.13% active; Q9BTU6; purified PI4K2A, ADP-Glo luminescence, 1 h; active compounds read low; AID 1346378; activity change, negative = inhibition, % at 76.9 µM; in the data active = activity change below about -50%; inconclusive = mostly about -30% to -49%;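 note: -100% = wells without enzyme as full effect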
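PI4K2A activity was measured by ADP-Glo luminescence: enzyme (4 ug/mL stock) and phosphatidylinositol (1.2 mM stock) in Tris pH 7.5/MgCl2/EGTA/Triton X-100 buffer were reacted with ATP (300 microM stock) for one hour at ambient temperature.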
* hit, by the source's call; ? = inconclusive; . = no result given.

SMILES | LDHA inh | DRD3 antagonist | DRD3 agonist | PI5P4Ka inh | PI4K2A block
c1ccc2c(-c3cncc4ccccc34)cncc2c1 | -6 | 7 | 17 | -73* | 5
C/C=C/c1ccc(OCCNCc2ccccc2)c(OC)c1 | -13 | -77* | -19 | -1 | -3
Cc1ccc2c(c1)c(=O)c(S(=O)(=O)c1ccc(C)c(C)c1)cn2CC(=O)Nc1ccccc1 | -4 | . | 38* | . | -8
COc1ccc(OCCOCCN2CCc3ccccc3C2)cc1 | 0 | -51* | -9 | 0 | 1
COC(=O)c1ccccc1NC(=O)c1cc(N2CCCCS2(=O)=O)ccc1Cl | 3 | . | . | . | .
Cc1ccc2nc(C)c(C(=O)N3CCN(Cc4ccccc4F)CC3)cc2c1 | 4 | . | . | . | .
c1ccc(-c2ccc(-c3nc(-c4ccncc4)no3)cc2)cc1 | 0 | 38 | 45* | . | -14
Cc1cc(C)c2c(-n3cccc3)c(C(=O)NNS(=O)(=O)c3ccc(Cl)cc3)sc2n1 | 1 | -56* | 0 | -5 | 1
Cc1cc(-n2c(=O)c3sccc3n(CC(=O)NC3CCCCC3)c2=O)ccc1F | 3 | . | . | . | .
CN(C)c1ccc(CNC(=O)c2ccc3nc(Cc4ccccc4)oc3c2)cc1 | 2 | . | -6 | . | -4
O=c1cc(-c2ccc(O)cc2)oc2c(O)c(O)c(O)c(O)c12 | 3 | -4 | 1 | -15 | -22
COC1=CC(=Cc2c(N)n3nc(CC(=O)N4CCCCC4)sc3nc2=O)C=C(OC)C1=O | 9 | -4 | 7 | -58* | 2
CC(C(=O)NC(=O)NC12CC3CC(CC(C3)C1)C2)n1cnc2c1c(=O)n(C)c(=O)n2C (configuration not stated) | -31* | . | . | . | .
COc1ccc2c(c1OC)C(=O)OC2CC(=O)O (configuration not stated) | -10 | -55* | 0 | 5 | -4
COc1cc(C=O)ccc1OC(=O)c1cccs1 | -19 | . | . | . | .
CC(NC(=O)C1CCC1)C1CCCO1 (configuration not stated) | -2 | . | . | . | .
O=C1C(=O)N(C2CCCC2)C(=O)N1Cc1cc(F)cc2cccnc12 | 7 | . | . | . | .
COc1ccc2c(C)c(CC(=O)Nc3nnc(CC(C)C)s3)c(=O)oc2c1OC | -10 | . | . | . | .
Cc1noc(C)c1C(=O)OCC(=O)Nc1cccc(F)c1 | 3 | -62* | -7 | 3 | -1
COc1ccc(C)cc1Nc1n[n+](-c2ccccc2)c(-c2ccc(OC)c(OC)c2OC)s1 | -1 | ? | -59 | -27 | -2
CCCC(=O)N1CCC1(C)C(=O)NS(=O)(=O)c1cccc(C)c1 (configuration not stated) | -4 | -19 | 93* | -9 | 5
Cc1c(C(=O)O)sc2nc(/C=C/c3cccc(O)c3)[nH]c(=O)c12 | -5 | -1 | 8 | -77* | 2
CCCOC(=O)NC(CC)COC(=O)Nc1cc(C)ccc1C (configuration not stated) | -4 | -87* | -6 | 1 | -4
NCCCC[C@H]1NC(=O)[C@H](CCC(=O)O)NC(=O)c2cc([N+](=O)[O-])cc(I)c2OCC[C@@H](C(N)=O)NC1=O | -40* | -24 | -18 | ? | -11
O=C(NCc1ccccc1)c1ccc(NS(=O)(=O)c2cccs2)cc1 | -19 | ? | -7 | -2 | 2
SMILES | LDHA inh | DRD3 antagonist | DRD3 agonist | PI5P4Ka inh | PI4K2A block
CC[C@@H](CCCc1ccc(F)cc1)CN(Cc1ccc(OC)cc1)S(=O)(=O)c1ccc(C)cc1 | . | . | . | . | 2
O=C1c2sc3nc4c(c(=O)n3c2C(=O)N1c1ccccc1)CCC4 | -7 | 0 | -8 | -4 | -1
CC(=O)c1ccccc1OCCCCN1CCCCC1 | -5 | -77* | -19 | 0 | 3
COc1cccc(/C=N/NC(=O)NC23CC4CC(CC(C4)C2)C3)c1O | 6 | -62* | -16 | -1 | 3
CC(=O)c1ccc(NC(=O)CC(C)(C)CC(=O)O)cc1 | 2 | . | . | . | .
CCCc1cc(C(=O)Nc2cnn(Cc3ccccc3C)c2)no1 | 10 | . | . | . | .
Cc1cc(C)c(C#N)c(N2CCN(Cc3ccc4c(c3)OCO4)CC2)n1 | 0 | -57* | -20 | -10 | -11
CCC(C)(C)C1CCc2c(sc(NC(=O)C3c4ccccc4Oc4ccccc43)c2C(N)=O)C1 (configuration not stated) | 3 | . | 0 | . | 0
COc1ccc(Br)cc1CN1CCN(Cc2c[nH]c3ccccc23)CC1 | -17 | -90* | -49 | 4 | -5
Cc1cccc(N=C2NC(=O)/C(=C/C=C/c3ccco3)S2)c1C | 11 | -4 | -1 | -80* | -27
CC(=O)c1cnc2c(C(=O)O)cnn2c1C | 1 | 6 | 18 | . | -1
O=C(CSc1n[nH]c(=O)[nH]c1=O)Nc1ccc(C(=O)O)cc1 | -6 | 1 | -1 | -64* | -5
O=C(c1nnsc1S(=O)(=O)c1ccc(Cl)cc1)N1CCOCC1 | -11 | ? | -8 | -5 | 28
C=C(C)Cn1c(-n2nc(C)c(C)c2C)nc2c1c(=O)n(C)c(=O)n2C | -8 | . | . | . | .
COc1ccccc1Cc1c(-c2ccco2)nc2ccc(Cl)cn12 | -3 | -30 | -13 | ? | -18
O=c1[nH]c(/C=C/c2ccccc2)c([N+](=O)[O-])c(=O)[nH]1 | -2 | 10 | 1 | -76* | -18
CC(C)NC(=O)c1ccc(-c2ccc(F)c(F)c2)c2ccoc12 | -6 | 18 | 8 | -3 | 1
CN(C)CCNc1oc(-c2ccccc2Cl)nc1S(=O)(=O)c1ccccc1 | -2 | -1 | -15 | -3 | 1
O=c1oc2ccccc2c(NCc2ccccc2)c1NS(=O)(=O)c1ccc(F)cc1 | -6 | . | . | . | .
COc1ccc(CNC(=O)Nc2ccc3c(c2)c(=O)n(C)n3Cc2cccc(C(F)(F)F)c2)cc1 | 3 | -14 | 2 | 5 | -2
O=C(NCCCNC(=O)c1cccs1)c1cccs1 | -2 | -64* | -1 | ? | -16
OC(COc1ccc(Cl)cc1)CN1CCN(c2ccccc2)CC1 (configuration not stated) | -4 | -87* | -2 | -3 | -11
O=C(CN1C(=O)NC2(CCCCC2)C1=O)N1CCN(S(=O)(=O)c2ccccc2)CC1 | -4 | -17 | -6 | 1 | 0
Cn1c(=O)c2c(nc(CN3CCN(C(c4ccccc4)c4ccccc4)CC3)n2CC(N)=O)n(C)c1=O | 11 | -50* | 0 | . | -2
CCC(=O)N1CCc2cc(S(=O)(=O)NCCN3CCCCC3CC)ccc21 (configuration not stated) | 1 | -59* | -7 | 0 | 0
CC1CC(C)CN(S(=O)(=O)c2ccc3c(c2)CC(C)N3C(=O)C2CC2)C1 (configuration not stated) | -3 | -110* | -20 | 6 | 0
O=C(NC1CCCC1)c1cc2c(F)cccc2s1 | -30* | . | . | . | .
O=C1[C@H]2[C@@H](c3ccccc3)N[C@]3(CCCN(Cc4ccco4)C3=O)[C@H]2C(=O)N1Cc1ccccc1 | 2 | -56* | -3 | -12 | 0
Cc1c(Cl)cccc1N=Cc1ccc([N+](=O)[O-])s1 | 43 | -51* | -29 | . | -22
O=c1c2c([nH]c3ccccc13)C(=C1CCCC1)CC2 | 0 | 3 | 2 | -52* | 2
